Bioassay records: PubChem, National Center for Advancing Translational Sciences (NCATS)
NPC1 promoter act – qHTS Assay for NPC1 Promoter Activators; Potency, µM (series often up to 9.22 µM), hits mostly activators; hit rate 2.4% among 320,000; Huh7 NPC1 promoter luciferase reporter, 24 h; AID 485313, 2010; also: nearly all actives have a fitted effect of over 60% in size
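Compounds in DMSO were transferred onto Huh7 NPC1-luciferase reporter cells pre-incubated 2 h; after 24 h at 37 °C, Amplite reagent was dispensed and luminescence recorded 10 min later.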
Luc counter – Counterscreen for Luciferase (Kinase-Glo TM) Inhibition. hit rate 0.28% among 200,000. Kinase-Glo luciferase, ATP luminescence, 8 min. Luciferin 4-monooxygenase (Photuris pensylvanica), Q27757. Potency, µM (titrated, usually from 38.3 µM), most hits filed as inhibitors. AID 1379, 2008; also: nearly all actives have a fitted effect of over 60% in size
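Luminescence was the read-out, taken after 8-minute incubation at ambient temperature. Luciferase turned over luciferin with 10 uM ATP in imidazole pH 7.2 buffer containing KCl, MgCl2, Tween 20 and BSA.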
Rab9 prom act – qHTS Assay for Rab9 Promoter Activators. Potency, µM (top dose mostly 9.22 µM), most hits filed as activators. Huh7 Rab9 promoter-luciferase reporter, luminescence, 24 h. hit rate 2.8% among 320,000; also: nearly all actives have a fitted effect of over 60% in size
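Rab9 promoter-driven luciferase in stably transfected Huh7 cells; 1500 cells/well rested 2 h, exposed to compound in DMSO for 24 h at 37 °C, 5% CO2. Luminescence read 10 min after adding luciferase reagent at ambient temperature.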
FLuc counter – qHTS profiling assay for firefly luciferase inhibitor/activator using purifed enzyme and Km concentrations of substrates (counterscreen for miR-21 project); purified FLuc, Km substrates, luminescence inhibition; hit rate 6.9% among 360,000; AID 588342, 2011; Potency, µM (highest dose often 57.5 µM), hits mostly inhibitors; Luciferin 4-monooxygenase (Photinus pyralis), P08659; also: nearly all actives have a fitted effect of over 55% in size
Target sequence (P08659 whole entry, looked up): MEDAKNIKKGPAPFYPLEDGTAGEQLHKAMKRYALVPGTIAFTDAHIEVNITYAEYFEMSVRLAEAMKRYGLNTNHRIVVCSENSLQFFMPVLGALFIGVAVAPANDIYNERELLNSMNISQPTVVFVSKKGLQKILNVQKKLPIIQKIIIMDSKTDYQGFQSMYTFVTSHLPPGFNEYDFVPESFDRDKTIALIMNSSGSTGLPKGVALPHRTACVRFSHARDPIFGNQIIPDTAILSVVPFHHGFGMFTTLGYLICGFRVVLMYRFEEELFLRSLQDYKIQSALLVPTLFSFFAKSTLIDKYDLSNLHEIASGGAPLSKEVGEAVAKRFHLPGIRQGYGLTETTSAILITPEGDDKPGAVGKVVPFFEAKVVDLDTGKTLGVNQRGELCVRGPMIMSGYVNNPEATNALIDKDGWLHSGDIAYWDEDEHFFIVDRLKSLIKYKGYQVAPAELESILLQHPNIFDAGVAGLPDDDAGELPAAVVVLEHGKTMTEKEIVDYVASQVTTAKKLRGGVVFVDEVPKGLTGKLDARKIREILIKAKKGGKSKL
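Purified P. pyralis luciferase (10nM final) with 10uM D-luciferin and 10uM ATP (Km levels) in 50mM Tris acetate pH 7.5, 10mM Mg acetate, 0.01% Tween-20, 0.05% BSA; qHTS 6-point titration, ~60 µM downward; luminescence read.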
SMN2 splice enh – qHTS Assay for Enhancers of SMN2 Splice Variant Expression; HEK293 SMN2-luciferase splicing reporter, luminescence, 30-36 h; Potency, µM (doses to about 46.1 µM), actives largely listed as activators; hit rate 2.8% among 210,000; AID 1458, 2008; also: nearly all actives have a fitted effect of over 55% in size
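HEK293 cells carry an SMN2 minigene-luciferase reporter in which exon 7 inclusion puts luciferase in frame. Cells were seeded at 2000 cells/well, attached for 10-12 hours, then exposed to compounds for 30-36 hours at 37C before ONE-Glo luminescence.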
ELG1 genotox – qHTS screen for small molecules that induce genotoxicity in human embryonic kidney (HEK293T) cells expressing luciferase-tagged ELG1. hit rate 1.3% among 330,000. HEK293T ELG1-luciferase reporter, luminescence, 16 h. Potency, µM (doses to about 46 µM), hits mostly activators; also: nearly all actives have a fitted effect of over 60% in size
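Genotoxic stress is detected as increased luminescence from luciferase-tagged ELG1 in HEK293T cells, measured with ONE-Glo after a 16 hr treatment at 37 °C.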
Each line names hits and unclear results; the compound was inactive in the other large screens. An excerpt weighted towards active compounds, which were near 7.3% of everything screened. Calls follow the shape of the dose curve; as a rule, active = well fitted curve in the direction sought with a large enough effect; inconclusive = small, poorly fitted or top-dose-only effect, or another doubt; inactive = no such curve, though single readings can be large; an effect the other way counts as inactive or inconclusive.

CCOc1cc(OCC)cc(C(=O)Nc2cccc(-c3nc4ccccc4[nH]3)c2)c1	none (no result: NPC1 promoter act, Luc counter, Rab9 prom act, ELG1 genotox)
COc1ccc(/C=C2\SC(=O)N=C2N)cc1OC	SMN2 splice enh inconclusive
Cc1ccccc1C(=O)NNC(=O)c1cc(S(=O)(=O)N2CCOCC2)ccc1C	none (no result: Luc counter, SMN2 splice enh)
COc1ccc(CC2(CO)CCN(Cc3cnn(-c4ccccc4)c3)CC2)cc1	none (no result: SMN2 splice enh)
CCCCN1C(=O)C(O)(CC(=O)c2ccco2)c2cc(Br)ccc21 (stereo not drawn)	none
CC1(C)Cc2c(sc3nc(-c4cc5ccccc5o4)n(N)c(=O)c23)CO1	NPC1 promoter act 3.16µM, Rab9 prom act 2.82µM, FLuc counter 6.01µM, SMN2 splice enh 11.2µM
CCOC(=O)c1cnc(SCC(=O)c2ccc(Cl)cc2)nc1N	ELG1 genotox inconclusive
Cc1cc(NC(=O)Cn2nc3c(cc2=O)CCCC3)ccc1Br	none
Cc1cc(C(=O)N/N=C/c2cn(C)nc2C)c2ccccc2n1	none (no result: Luc counter, SMN2 splice enh)
Cc1ccccc1CN1CCN(C(=O)c2ccco2)CC1	none (no result: Luc counter, SMN2 splice enh)
CCCCCCc1c(C)c2ccc(OCC(=O)N3CCC[C@H]3C(=O)O)c(C)c2oc1=O	FLuc counter 17µM (no result: Luc counter, SMN2 splice enh)
Cc1nn(-c2ccccc2)c(Cl)c1/C=N/Nc1nncc(=O)[nH]1	FLuc counter 15.1µM (no result: Luc counter, SMN2 splice enh)
CCCCOc1ccc(CSc2nnc(C)n2N)cc1[N+](=O)[O-]	FLuc counter 7.6µM (no result: SMN2 splice enh)
COc1ccc2ccccc2c1/C=N\n1c(C)cc(C)c(C(N)=O)c1=O	none
COc1ccc(OC)c(Nc2cc(C(=O)NCc3ccccc3)c3ccccc3n2)c1	none (no result: NPC1 promoter act, Luc counter, Rab9 prom act, ELG1 genotox)
CCOC(=O)c1cc(NC(=O)c2ccc(C)cc2)c(=O)oc1C(F)(F)F	FLuc counter inconclusive
CCn1c(SCC(=O)Nc2nc(-c3ccc(C)cc3)cs2)nnc1-c1ccccc1	FLuc counter 23.9µM
COC(=O)CCC(=O)c1oc2ccc(Br)cc2c1N	FLuc counter 7.57µM, ELG1 genotox inconclusive
Cc1coc2c1c(C)cc1oc(=O)c(CC(=O)N[C@H](C(=O)O)C(C)C)c(C)c12	FLuc counter inconclusive (no result: Luc counter, SMN2 splice enh)
Cc1c2ccccc2nc2c(F)c(NC(C)C)c(F)c(F)c12	NPC1 promoter act inconclusive, Rab9 prom act inconclusive, FLuc counter 3µM, SMN2 splice enh 16µM, ELG1 genotox inconclusive
O=C(NC1CCCCCCC1)c1ccccc1-c1ccccc1	none
Cc1nc(N)sc1N=Nc1ccccc1C(F)(F)F	NPC1 promoter act inconclusive, Rab9 prom act 2.8µM, FLuc counter 12µM, ELG1 genotox inconclusive (no result: Luc counter, SMN2 splice enh)
O=C(Nc1ccc(Cn2cccn2)cc1)c1ccc(COc2cccc(Br)c2)cc1	NPC1 promoter act 0.56µM, Rab9 prom act 0.5µM, FLuc counter 15µM, SMN2 splice enh 13µM, ELG1 genotox inconclusive
Cc1cccc(CSc2cn(CC(=O)N3CCCC3)c3ccccc23)c1	FLuc counter 15µM (no result: NPC1 promoter act, Luc counter, Rab9 prom act, SMN2 splice enh, ELG1 genotox)
COC(=O)c1ccc(CSc2nnc(-c3c[nH]c4ccccc34)n2-c2ccccc2)cc1	none
Cc1c(C(=O)c2ccc(Cl)cc2[N+](=O)[O-])c2ccccn2c1CCC#N	SMN2 splice enh inconclusive
COc1cc(NC(=O)c2ccco2)c(OC)cc1NC(=O)CSc1nnc(-c2cccs2)n1C	none
O=S(=O)(Cc1ccccc1Cl)N1CCN(Cc2ccc3c(c2)OCO3)CC1	none
CS(=O)(=O)c1ccc(C(=O)Nc2cccc(-c3nc4ccccc4[nH]3)c2)cc1	FLuc counter 24µM (no result: Luc counter, SMN2 splice enh)
Cc1cc(C)cc(NC(=O)c2ncn(-c3ccccc3)n2)c1	FLuc counter inconclusive, SMN2 splice enh 11.2µM (no result: NPC1 promoter act, Luc counter, Rab9 prom act, ELG1 genotox)
COC(=O)Cn1c2ccc(C)cc2c2nc3ccccc3nc21	none (no result: Luc counter, SMN2 splice enh)
CCOc1ccc(NC(=O)CN(C)C(=O)c2cc(S(=O)(=O)N(C)C)ccc2N2CCCC2)cc1OCC	none (no result: Luc counter, SMN2 splice enh)
N/C(=N\OC(=O)c1cccc(Cn2cc(C(F)(F)F)ccc2=O)c1)c1ccc(Cl)cc1	FLuc counter 15.1µM (no result: Luc counter, SMN2 splice enh)
CCn1c(C)cc(C=C2C(=O)c3ccccc3C2=O)c1C	NPC1 promoter act inconclusive, Rab9 prom act inconclusive, FLuc counter 0.48µM, SMN2 splice enh inconclusive, ELG1 genotox inconclusive
Nc1nc(-c2ccccc2)nc2sc3c(c12)CCCC3	NPC1 promoter act 2.24µM, Rab9 prom act 1.78µM, FLuc counter 0.269µM, SMN2 splice enh 3.16µM, ELG1 genotox 4.11µM
CCN1C(=O)/C(=C2/C=Cc3ccccc3N2C)OC1=S	NPC1 promoter act 2.5µM, Rab9 prom act 3.5µM, FLuc counter inconclusive, SMN2 splice enh inconclusive, ELG1 genotox inconclusive
